In PubChem BioAssay AID624173 (National Center for Advancing Translational Sciences (NCATS), 2012):
Out of some 410,000 compounds screened, about 490 (0.12%) were called active. Not shown: some 1% with an inconclusive outcome. The entries come from a sample that favours actives as a whole. Values without a mark were called inactive. The call rests on the fitted dose curve; in most records, active means well fitted inhibition curve with a large enough effect; inconclusive means small, poorly fitted or top-dose-only effect; inactive means flat fitted curve, though single readings scatter.

The compounds below were run against pyruvate kinase (Trypanosoma brucei) (UniProt Q57TT1) (assay: qHTS of Trypanosoma Brucei Inhibitors). Details: TbPYK enzyme, Kinase-Glo Plus ATP luminescence, 45 min; series mostly up to 76.8 µM; activity, negative = inhibition: at the top concentration.
Text: Members of the Trypanosomatidae family of parasitic protozoans cause a spectrum of diseases throughout the tropical and subtropical world. Sleeping sickness, caused by two subspecies of Trypanosoma brucei, is endemic to areas of sub-Saharan Africa, while Chagas' disease, a manifestation of Trypanosoma cruzi infection, is prevalent throughout Central and South America. In addition, many species of Leishmania are responsible for a range of cutaneous and visceral diseases, causing ulcers, destructive lesions and kalaazar, a lethal infection of the viscera. These diseases cause severe public health and economic burdens on populations that are often already caught in a tragic cycle of poverty, poor nutrition and disease. Collectively, parasites of the trypanosomatid family infect 30 million people worldwide (~500 million live in endemic areas), and account for ~130K deaths annually. Existing treatments have developed little in the past 50 years, and suffer from toxicity, poor efficacy and resistance; the goal of this project is to develop lead drugs that will be suitable for entry into pre-clinical trials.
Glycolysis in axenically cultured T. cruzi, representing the intracellular pathogenic stage, is also essential for these parasites. {Engel, 1987} This project aims to discover and optimize selective inhibitors of the glycolytic enzyme pyruvate kinase (PYK) from Trypanosoma brucei, the parasite that causes sleeping sickness. […] Trypanosomatid PYKs show significant differences from their human counterparts including only 47-50% sequence identity and different allosteric and activation properties.{Callens, 1992} To this end, a qHTS was done against the MLSMR to discover inhibitors.
NIH Molecular Libraries Probe Production Network [MLPCN]
NIH Chemical Genomics Center [NCGC]
PI Name: Malcolm Walkinshaw, University of Edinburgh
2 uL of TbPYK/substrate buffer (columns 1-3, 5-48) are dispensed into Greiner white solid bottom 1536-well assay plates; column 4 receives only TEA buffer as 0x TbPYK controls. Compounds are then transferred via Kalypsys pin tool equipped with 1536-pin array (10 nL slotted pins, V&P Scientific, San Diego, CA). Following addition of compound, 2 uL of ADP (130 uM final concentration, all columns) is added to initiate the reaction. The plates are then incubated at room temperature for 45 minutes. Kinase-Glo Plus reagent is added (3 uL) and plates incubated for 10 minutes, before being transferred to a ViewLux high-throughput CCD imager (PerkinElmer) wherein single end-point measurements of luminescence are acquired using a clear filter. All reagents are diluted in an assay buffer consisting of 50 mM TEA (pH 7.2), 100 mM KCl, 10 mM MgCl2, 0.05% BSA and 0.01% Tween-20.
All screening operations will be performed on a fully integrated robotic system (Kalypsys, San Diego, CA) containing one RX-130 and two RX-90 anthropomorphic robotic arms (Staeubli, Duncan, SC). Library plates will be screened starting from the lowest and proceeding to the highest concentration. Vehicle-only plates, with DMSO being pin-transferred to columns 5-48, will be inserted uniformly at the beginning and the end of each library in order to monitor and record any shifts in the background, which can be affected by reagent dispensers or loss in enzyme activity over time. Screening data will be corrected, normalized, and concentration-effect relationships will be derived by using publicly-available curve fitting algorithms developed in-house (http://ncgc.nih.gov/pub/openhts).
Further: nearly all actives have a fitted effect of over 50% in size.
On the % scale 0 is the no-effect control and ±100 the full control effect; potency means the concentration at half of the fitted maximal effect.

Row | Compound | activity, negative = inhibition | Potency
1 | CC(C)NC(=O)N1CCCC2(CCN(C(=O)c3cccn3C)CC2)C1 | -0.138% | –
2 | Cc1c(O)cc2c(c1C)O[C@](C)(CCC[C@H](C)CCC[C@H](C)CCCC(C)C)CC2 | -8.92% | –
3 | O=C(c1cc(C(F)(F)F)cc(C(F)(F)F)c1)N1CCC[C@@]2(CCN(c3ccccn3)C2)C1 | 4.4% | –
4 | Cc1ccc(NC(=O)Cn2c(=O)n(-c3ccccc3)c(=O)c3c4c(sc32)CCCC4)cc1 | 8.83% | –
5 | COCCn1c(=O)c(-c2cc(F)cc(F)c2)nc2cnc(N3CCNCC3)nc21 | -4.63% | –
6 | CC1(C)[C@H](O[C@H]2O[C@H](C(=O)O)[C@@H](O)[C@H](O)[C@H]2O[C@@H]2O[C@H](C(=O)O)[C@@H](O)[C@H](O)[C@H]2O)CC[C@@]2(C)[C@H]1CC[C@]1(C)[C@H]2C(=O)C=C2[C@H]3C[C@@](C)(C(=O)O)CC[C@]3(C)CC[C@]21C | -2.85% | –
7 | CCC(C)C(N)C1=NC(C(=O)NC(CC(C)C)C(=O)NC(CCC(=O)O)C(=O)NC(C(=O)NCCCCC2NC(=O)C(CC(N)=O)NC(=O)C(CC(=O)O)NC(=O)C(Cc3cnc[nH]3)NC(=O)C(Cc3ccccc3)NC(=O)C(C(C)CC)NC(=O)C(CCCN)NC2=O)C(C)CC)CS1 (configuration not stated) | 0% | –
8 | COc1ccc(NC(=O)N2CC3(CCN(C(=O)c4cccn4C)CC3)C2)cc1 | 5.66% | –
9 | CCOc1ccc(NC(=O)CC2C(=O)N(c3cccc(OC)c3)C(=O)N2C2CCCCC2)cc1 (configuration not stated) | 3.35% | –
10 | CCOC(=O)C1CCCN(S(=O)(=O)c2cc(-c3cc(C)no3)ccc2OC)C1 (configuration not stated) | 2.51% | –
11 | O=C(c1ccncc1)N1CCC2(CCN(Cc3cc(C(F)(F)F)cc(C(F)(F)F)c3)CC2)CC1 | 0% | –
12 | Cc1c(Cl)cccc1NC(=O)N1CCN(C(=O)c2nsc3ccccc23)CC1 | 10.2% [at 15.4 µM] | –
13 | CO/N=C(\C(=O)N[C@@H]1C(=O)N2C(C(=O)O)=C(Cn3nnc(C)n3)CS[C@H]12)c1csc(N)n1 | -4.72% | –
14 | CCc1cc(-c2n[nH]c(=S)n2CC(C)C)cs1 | – | 3.16 µM (active)
15 | COCC(=O)N1CCC2(CCCN(c3ccccc3)C2)CC1 | -0.308% | –
16 | COCCn1c(=O)c(-c2ccc(OC)cc2)nc2cnc(Oc3cccc(Cl)c3)nc21 | 2.75% | –
17 | COc1ncc2nc(-c3ccc(Cl)cc3)c(=O)n(-c3ccccc3)c2n1 | 1.82% | –
18 | O=C(/C=C/c1cccc(F)c1)NC1CC1 | -11.3% | –
19 | CC(=O)Oc1ccc2c3c1OC1C(OC(C)=O)C=CC4[C@@H](C2)N(C)CC[C@]314 (some centres not stated) | -3.56% [at 157 µM] | –
20 | CCCCC1C(=O)NC(=O)N(C2CCCCC2)C1=O (configuration not stated) | -8.38% | –
21 | CC1(C)OC2CO[C@]3(COS(N)(=O)=O)OC(C)(C)OC3C2O1 (some centres not stated) | -0.562% | –

Row | Compound | activity, negative = inhibition | Potency
22 | N#Cc1ccc(CN2CCCC3(CCN(C(=O)c4ccco4)CC3)C2)cc1 | 5.2% | –
23 | O=C(c1ncn2c1c(=O)[nH]c1ccccc12)N1CCc2ccccc2C1 | -0.741% | –
24 | CC1N=C(N)OC1c1ccccc1 (configuration not stated) | 0% [at 157 µM] | –
25 | O=C(O)CCC(=O)O | -2.93% | –
26 | CC1(C)NC(=O)N(CC(=O)Nc2ccc(-c3ccccc3)cc2)C1=O | -7.35% | –
27 | COc1cc2c(cc1OC)CC(=O)N(CCCN(C)C[C@H]1Cc3cc(OC)c(OC)cc31)CC2 | 5.47% | –
28 | O=c1c(-c2cc(F)cc(F)c2)nc2cnc(Oc3ccccc3)nc2n1C[C@H]1CCCO1 | -5.6% | –
29 | O=C(c1cc(C(F)(F)F)cc(C(F)(F)F)c1)N1CCC2(CCCN(c3ccccn3)C2)CC1 | 4.85% | –
30 | COc1cc(C[C@H]2NCCc3cc(O)c(O)cc32)cc(OC)c1OC | 1.09% | –
31 | C[C@H]1C[C@H]2[C@@H]3CCC4=CC(=O)C=C[C@]4(C)[C@@H]3C(=O)C[C@]2(C)[C@@]1(O)C(=O)CO | -4.12% | –
32 | CC(=O)CC(c1ccccc1)C1C(=O)Oc2ccccc2C1=O (configuration not stated) | -1.9% | –
33 | C[C@]12CCC3[C@@H](CCC4=CC(=O)CC[C@@]43C)C1CCC2OC(=O)CCc1ccccc1 (some centres not stated) | – | inactive
34 | Cc1nc2cnc(N3CCNCC3)nc2n(Cc2ccc(F)cc2)c1=O | -7.19% | –
35 | CC(=O)N1CCC2(CCCN(Cc3ccccc3)C2)CC1 | 0% | –
36 | O=C(Nc1cccc(C(F)(F)F)c1)c1cc(Br)cc(Br)c1O | 3.82% | –
37 | CC1(C)OC2CC(=O)OC[C@@]23C1CC(=O)[C@]1(C)C3CC[C@@]2(C)C(c3ccoc3)OC(=O)C3O[C@@]321 (some centres not stated) | 4.76% | –
38 | CC(C)NC(=O)N1CCC2(CC1)CCN(C(=O)c1cccn1C)CC2 | 1.85% | –
39 | CCC(=O)N1CCc2cc(Br)cc(S(=O)(=O)Nc3ccc(C)cc3C)c21 | 1.76% | –
40 | c1ccc2sc(SNC3CCCCC3)nc2c1 | -21.1% | –
41 | CC(C)(O)c1ccccc1CC[C@H](SCC1(CC(=O)O)CC1)c1cccc(/C=C/c2ccc3ccc(Cl)cc3n2)c1 | 10.6% | –
42 | CC(=O)O[C@]1(C(C)=O)CC[C@@H]2[C@@H]3C=C(C)C4=CC(=O)CC[C@@]4(C)[C@H]3CC[C@]21C | 0% [at 33.2 µM] | –
